Measured values as given in PubChem BioAssay AID1159580 (chemical genetic matrix, 2015).
The campaign covered roughly 5,500 compounds. About 2,000 (36%) were called active. About 18% were inconclusive and are not listed. No stated cut-off is given here; in the data, active means normalized growth mostly below about 0.91 (no sharp cut-off); inconclusive means no clear call, values can overlap the other calls; inactive means mostly above about 0.92. This is one part of the list.

Test: chemical genetic growth profiling, strain panel (AID 1159580);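 further: tested at 20 µM; growth read once vehicle control cultures reached saturation at 30 °C; 1 = growth at the plate median or of vehicle wells; lower values mean less growth of the strain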
Settings: growth OD

Measured: normalized growth

CCCCCc1ccc(S(=O)(=O)Nc2cccnc2Oc2ccc(Cl)cc2)cc1
inactive: S. cerevisiae deletion strains, locus YAL013W, strain DEP1, active compounds read low 0.988 | S. cerevisiae deletion strains, locus YBR229C, strain ROT2, active compounds read low 1 | S. cerevisiae deletion strains, locus YDL101C, strain DUN1, active compounds read low 0.992 | S. cerevisiae deletion strains, locus YDL134C, strain PPH21, active compounds read low 0.994 | S. cerevisiae deletion strains, locus YDR150W, strain NUM1, active compounds read low 1 | S. cerevisiae deletion strains, locus YEL061C, strain CIN8, active compounds read low 1 | S. cerevisiae deletion strains, locus YGR078C, strain PAC10, active compounds read low 1 | S. cerevisiae deletion strains, locus YHR030C, strain SLT2, active compounds read low 0.965 | S. cerevisiae deletion strains, locus YHR087W, strain rtc3, active compounds read low 0.987 | S. cerevisiae deletion strains, locus YJL187C, strain SWE1, active compounds read low 0.998 | S. cerevisiae deletion strains, locus YJR043C, strain POL32, active compounds read low 0.988 | S. cerevisiae deletion strains, locus YJR075W, strain HOC1, active compounds read low 0.964 | S. cerevisiae deletion strains, locus YLR039C, strain RIC1, active compounds read low 0.951 | S. cerevisiae deletion strains, locus YLR058C, strain SHM2 (second series), active compounds read low 0.994 | S. cerevisiae deletion strains, locus YLR085C, strain ARP6, active compounds read low 1 | S. cerevisiae deletion strains, locus YLR262C, strain YPT6, active compounds read low 0.951 | S. cerevisiae deletion strains, locus YML094W, strain GIM5, active compounds read low 0.998 | S. cerevisiae deletion strains, locus YMR219W, strain ESC1, active compounds read low 0.996 | S. cerevisiae deletion strains, locus YMR263W, strain SAP30, active compounds read low 0.997 | S. cerevisiae deletion strains, locus YMR307W, strain GAS1, active compounds read low 0.992 | S. cerevisiae deletion strains, locus YNL128W, strain TEP1, active compounds read low 1.01 | S. cerevisiae deletion strains, locus YNL153C, strain GIM3, active compounds read low 1 | S. cerevisiae deletion strains, locus YNL298W, strain CLA4 (second series), active compounds read low 1.01 | S. cerevisiae deletion strains, locus YNL322C, strain KRE1, active compounds read low 0.995 | S. cerevisiae deletion strains, locus YNR030W, strain Alg12, active compounds read low 0.984 | S. cerevisiae deletion strains, locus YOL006C, strain TOP1, active compounds read low 0.986 | S. cerevisiae deletion strains, locus YPL055C, strain LGE1, active compounds read low 0.989 | S. cerevisiae deletion strains, locus YPL241C, strain CIN2, active compounds read low 1.08 | S. cerevisiae deletion strains, locus YPR135W, strain CTF4, active compounds read low 1.02 | S. cerevisiae strains, strain wild type, active compounds read low 1
